PI5P4K alpha inh: blocks human PI5P4K alpha kinase activity; 330,000 compounds, 1.2% hits; max response, %; PI5P4Kalpha enzyme, ADP-Glo luminescence, 60 min; active compounds read low; AID 652105; P48426; active = max response of -50% or lower; inconclusive = between -30% and -50%; inactive = -30% or higher; also: value at the top dose of about 77 µM
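Enzyme plus substrate dispensed, test compounds pinned in, then ATP (5 microM final) added. After 60 min at RT, ADP-Glo reagent 1 for 45 min and reagent 2 for 30 min preceded luminescence imaging.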
USP1 inh: inhibitors of human USP1/UAF1 deubiquitinase | recombinant USP1/UAF1, Ub-Rhodamine cleavage fluorescence | Potency, µM (top dose mostly 57.1 µM), inactives show at the highest dose activity change, negative = inhibition, actives largely listed as inhibitors | 390,000 compounds, 0.23% hits | AID 743255; also: potency is read from the fitted curve at half-maximal effect; nearly all actives have a fitted effect of over 60% in size
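USP1/UAF1 complex (1 nM) preincubated 15 min at room temperature with compound, then Ub-Rho substrate (150 nM final) added. Kinetic fluorescence at 480/540 nm over 6 reads at 60 s intervals; 50 mM HEPES pH 7.8, 0.5 mM EDTA, 0.1 mg/ml BSA, 1 mM TCEP, 0.01% Tween-20.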
PLK1 PBD inh: PLK1 (human) polo-box domain binding inhibition; P53350; Plk1 PBD binding of FITC phosphopeptide, fluorescence polarization; Potency, µM, for the others: max response, negative = inhibition, usual class: inhibitors; 360,000 compounds, 2.8% hits; AID 720504; also: potency is read from the fitted curve at half-maximal effect; series mostly up to about 57 µM; nearly all actives have a fitted effect of over 65% in size
Target sequence (P53350 whole entry, looked up, the tested form may be a part): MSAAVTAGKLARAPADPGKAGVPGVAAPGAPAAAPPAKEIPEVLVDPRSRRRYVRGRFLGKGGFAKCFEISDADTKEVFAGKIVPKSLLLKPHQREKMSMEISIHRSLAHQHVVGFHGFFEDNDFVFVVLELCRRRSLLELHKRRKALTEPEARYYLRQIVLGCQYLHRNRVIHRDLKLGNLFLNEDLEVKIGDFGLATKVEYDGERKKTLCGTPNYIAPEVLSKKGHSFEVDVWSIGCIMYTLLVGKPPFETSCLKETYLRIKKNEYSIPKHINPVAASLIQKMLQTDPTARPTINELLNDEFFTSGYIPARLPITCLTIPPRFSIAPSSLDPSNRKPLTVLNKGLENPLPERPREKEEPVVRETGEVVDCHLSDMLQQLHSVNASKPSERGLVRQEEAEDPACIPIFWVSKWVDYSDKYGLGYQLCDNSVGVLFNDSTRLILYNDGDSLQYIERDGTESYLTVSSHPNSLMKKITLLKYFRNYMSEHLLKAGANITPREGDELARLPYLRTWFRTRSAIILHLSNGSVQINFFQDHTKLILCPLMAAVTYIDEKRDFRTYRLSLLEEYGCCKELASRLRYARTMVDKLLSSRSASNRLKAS
WRN inhibitor: blocks human WRN helicase; Q14191; WRN helicase unwinding, fluorescent forked duplex, kinetic; Potency, µM (doses to about 114 µM), inactives show at the highest dose activity change, negative = inhibition, actives largely listed as inhibitors; 360,000 compounds, 0.46% hits; also: potency is read from the fitted curve at half-maximal effect; nearly all actives have a fitted effect of over 55% in size
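Kinetic fluorescence helicase assay: unwinding of a quenched forked DNA duplex (100 nM final) with 2 mM ATP final raises red fluorescence (525/598 nm). Compounds sat 15 min at room temperature with 20 nM WRN beforehand.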
USP2a block: USP2a (human) protease inhibition | 330,000 compounds, 0.01% hits | USP2 core, Ub-CHOP2 coupled fluorogenic reporter, 485/531 | AID 463254 | O75604 | Potency, µM (highest dose often 38.3 µM), inactives show top-dose activity change, negative = inhibition, actives largely listed as inhibitors;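 also: potency is read from the fitted curve at half-maximal effect; plate controls were DMSO wells for no effect and full inhibition by NEM control for full effect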
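USP2 core (10nM final) preincubated 30min RT with compound in 20mM Tris-HCl pH 8.0, 2mM CaCl2, 2mM beta-mercaptoethanol, 0.05% CHAPS; 25nM Ub-CHOP2 plus 25nM reporter substrate added, fluorescence (Ex485/Em531) read after 60min.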
The depositor's hits bear a star; ? = inconclusive; . = no result given; [ ] = another dose, or the depositor's remark. Sampled rows, rich in hits. Any-hit rate of the full collection: about 3.3%. Unless noted, calls follow the shape of the dose curve; as a rule, active = well fitted curve in the direction sought with a large enough effect; inconclusive = small, poorly fitted or top-dose-only effect, or another doubt; inactive = no such curve, though single readings can be large; an effect the other way counts as inactive or inconclusive. Unless noted, % is scaled to controls: 0 for no effect and ±100 for the full control effect.

SMILES	PI5P4K alpha inh	USP1 inh	PLK1 PBD inh	WRN inhibitor	USP2a block
Cc1ccsc1/C=C1\SC(N)=NC1=O	-18	-13%	0%	-33%	3%
CCCc1cc(=O)[nH]c(SCC(=O)N2CCN(c3ccccc3)CC2)n1	.	-12%	0%	-2%	.
CC(CC(=O)Nc1ncc([N+](=O)[O-])s1)c1ccccc1 (stereo not given)	-28	0%	?	-13%	8%
CC(=O)N1c2ccc(S(=O)(=O)NCC3CCC(C(=O)Nc4cc(C)ccc4C)CC3)cc2CC1C (stereo not given)	.	-4%	.	.	.
C#CC(=O)CC1(CN(Cc2ccccc2)C(=O)OC(C)(C)C)CCCCC1	?	-26%	12µM*	-1%	.
CC1=CC(C)(C)NC(=S)N1c1cccc2cc(S(=O)(=O)O)ccc12	-28	?	27µM*	-22%	-1%
O=C(COc1ccc(S(=O)(=O)NC2CCCCC2)cc1)Nc1ccc(C(F)(F)F)cc1	.	-12%	.	.	.
O=C(O)c1ccc2c(c1)S(=O)(=O)c1cc(N3CCN(c4ncccn4)CC3)ccc1C2=O	-57*	-3%	-2%	-7%	.
COc1ccc(OC)c(NC(=O)CSc2cn(CC(=O)N3CCOCC3)c3ccccc23)c1	.	-6%	.	.	.
CCSc1nc(O)cc(=O)[nH]1	-2	-20%	0%	0%	7%
O=C(O)c1ccc(NNC(=S)Nc2cc(C(F)(F)F)ccc2Cl)cc1	-19	-10%	21µM*	-26%	-4%
CCC(Sc1nnc(C)n2c1cc1occc12)C(=O)Nc1ccccc1F (stereo not given)	.	-4%	.	.	.
CCN(c1ccccc1)c1cc2ccccc2c(=O)[nH]1	-11	25µM*	30µM*	14%	3%
COc1ccccc1NC(=S)NC(=O)/C=C/c1ccco1	?	-21%	?	?	3%
Cc1ccc(O)c(N=Cc2cc(Cc3ccccc3)cc([N+](=O)[O-])c2O)c1	-64*	25µM*	?	?	-1%
CC(=O)Nc1ccc(S(=O)(=O)NCC(=O)NNC(=O)COc2c(C)cccc2C)cc1	4	-24%	-5%	-21%	-7%
CC(=O)OCCCNc1cc(SCc2ccco2)c2nonc2c1[N+](=O)[O-]	-51*	0%	?	22µM*	0%
COc1ccc2nc(C)cc(Nc3ccccc3O)c2c1	?	-18%	27µM*	-10%	4%
O=S(=O)(NNC(=S)Nc1ccc(S(=O)(=O)Nc2ncccn2)cc1)c1ccc(Br)cc1	1	-14%	-15%	9%	3%
C=C1C(=O)[C@]23C[C@H]1CCC2[C@@]1(C)C(C[C@@H]3O)[C@](C)(C(=O)OC)CC[C@@H]1OC(C)=O (stereo not given in full)	-28	.	11µM*	?	.
O=C(/C=C/c1ccccc1Cl)NC1CCCCC1	-2	5%	-19%	-8%	-2%
CC1=Nc2ccc(C)cc2/C1=C/c1c(N)n2oc(C)cc2nc1=O	-3	-15%	1%	-12%	6%
COc1ccccc1/C=N/NC(=O)c1cccc2ccccc12	-15	-15%	15µM*	-34%	10%
CCOC(=O)c1c(NC(=O)c2cc(-c3ccc(OC)cc3)on2)sc(C)c1C	.	-18%	.	.	.
O=C(Cn1cnnn1)OCC(=O)c1ccc(Cl)s1	-66*	-10%	-29%	-9%[11.6 µM]	0%
SMILES	PI5P4K alpha inh	USP1 inh	PLK1 PBD inh	WRN inhibitor	USP2a block
COc1ccccc1CNc1nc(-c2ccco2)nn1C(=O)c1ccccc1[N+](=O)[O-]	.	-17%	.	.	.
N#Cc1c(-c2ccccc2)cc(-c2ccccc2)nc1SCC(=O)NCC(=O)O	2	-17%	24µM*	-29%	2%
O=C(Cn1c(/C=C/c2ccccc2)nc2ccccc21)Nc1ccc(F)cc1	-16	-9%	19µM*	-9%	-1%
CC1=C(Nc2ccc(C(=O)O)cc2)C(=O)c2ccccc2C1=O	?	?	?	-4%	-4%
Cc1ccc(/C=N/n2c(-c3cccs3)n[nH]c2=S)cc1	-2	-6%	?	-32%[57.1 µM]	0%
Fc1cc2[nH]c(=S)[nH]c2c(Br)c1N1CCSCC1	?	-21%	27µM*	-2%[57.1 µM]	0%

Screening results from PubChem.
